GC-A act – GC-A (human) enzyme activation; P16066; activation, % at 10 µM; HEK293 GC-A cells, cGMP TR-FRET, EC30 ANP; 0% at EC30 ANP, 100% saturating ANP; 370,000 compounds, 0.14% hits; in the data active = activation above about 40%
ALR inh – inhibitors of human sulfhydryl oxidase ALR; P55789; purified ALR, DTT oxidation, H2O2 HRP-luminol luminescence; inhibition, % (test concentration not listed); 290,000 compounds, 3.8% hits; AID 485317;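 active = mean replicate inhibition above about 79%, with every replicate also reaching it, limit read from the data; inconclusive = only one of the two criteria met; inactive = mean below limit and not every replicate reaching it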
HDAC3 inhib – human HDAC3 inhibition; 320,000 compounds, 0.15% hits; recombinant HDAC3, fluorogenic peptide/trypsin coupled, fluorescence; inhibition, % at 8.3 µM; O15379; in the data active = inhibition above about 26%, passing the limit was not always enough; inconclusive = no clear call, values can overlap the other calls
GC-B act – GC-B (human) receptor activation; P20594; HEK293-GC-B cells, CNP EC30, cGMP TR-FRET; 0% at EC30 CNP, 100% saturating CNP; activation, % at 10 µM; 370,000 compounds, 0.11% hits; AID 1920062;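 active = activation at 10 µM reaching about 35% in either raw or pattern-adjusted values, limit read from the data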
Starred values were filed as active, the others as inactive; ? = inconclusive; · = not tested or not shown. This excerpt belongs to a sample that is enriched for hits.

SMILES	GC-A act	ALR inh	HDAC3 inhib	GC-B act
CCOC(=O)N1CCN(C(=O)CCCCCn2c(=S)[nH]c3ccsc3c2=O)CC1	-12	93*	3	0
COC(=O)[C@]12C[C@H](CC(=O)N3CCN(C(=O)C4CC4)CC3)C(=O)N(Cc3cccc4ccccc34)C1=C[C@H](COCc1ccccc1)O[C@@H]2C	-5	·	·	1
O=C(CN1CCC(NC(=O)NC2CCCC2)CC1)Nc1ccc2c(c1)OCCO2	5	·	·	-3
COc1ccc2[nH]c3c(c2c1)CCNC3(C)CCc1ccc(Cl)nc1 (stereo not given)	-3	·	2	1
O=[N+]([O-])c1ccc(Cl)c(/C=N/n2c(C3CCCCC3)n[nH]c2=S)c1	0	99*	5	-3
Cc1ccc(OCc2nnn(CC(=O)NS(=O)(=O)c3c(C)noc3C)c2-c2ccccc2)cc1	2	·	·	8
Cc1cc(=O)n2cc(-c3ccccc3)nc2[nH]1	2	87*	-23	2
Cc1nc(-c2ccc3c(c2)OCO3)cs1	5	-5	-2	7
CCCc1nc(SCC(=O)Nc2nc3c(s2)CCCC3)c2ccccc2n1	-1	99*	9	-2
Cc1cccc(-c2n[nH]c(=S)n2/N=C/C=C/c2ccco2)c1	-11	97*	1	-10
O=C(CSc1ccccc1)Nc1ccc2c(c1)OCCO2	1	-6	0	3
CCCC(=O)Nc1ccc(NC(=O)Cc2ccccc2)cn1	0	99*	-1	2
CCOC(=O)c1c(C)[nH]c(C2=NNC(=NC3CC3)SC2)c1C	·	98*	5	·
Cc1ccc(NC(=O)CNC(=O)C2CCCCC2)nc1	1	·	0	4
Cc1csc(Nc2ccccc2)n1	1	98*	0	3
Cc1ccc(-c2cc(C(=O)NN=Cc3cccc4ccccc34)[nH]n2)cc1C	-2	·	·	-10
COC(=O)[C@]12C[C@H](CC(=O)NCc3cccc(C(F)(F)F)c3)C(=O)N(Cc3cccc4ccccc34)C1=C[C@H](C1CCCC1)O[C@@H]2C	-1	·	·	-1
O=C(COc1ccc(Cl)cc1)Nc1ncc([N+](=O)[O-])s1	6	·	·	1
CCOC(=O)/C(=N/Nc1ccccc1)N1CCCc2ccccc21	-2	94*	7	0
CC(CCc1ccco1)NC(=O)c1cccc2c1C(=O)N(C1CCCCC1)C2 (stereo not given)	7	1	4	7
COc1cccc(-c2c(C#N)c(N)nc3c2c(=O)nc2sccn23)c1	·	-8	-2	·
O=c1cc(-c2ccc(O)c(O)c2)oc2c(C3O[C@H](CO)[C@@H](O)[C@H](O)[C@H]3O)c(O)cc(O)c12 (stereo not given in full)	-6	99*	4	-1
COc1ccccc1/C=C/CN1CCCC(CCC(=O)NCc2ccccc2F)C1 (stereo not given)	-5	-46	19	-9
COc1ccccc1CC(=O)Nc1cc(Cl)ccc1O	-2	0	6	-2
O=C1NC[C@H](CCCCN2C[C@H](Cc3ccc(O)cc3)N(Cc3ccccc3)C(=O)C2=O)N(CCc2ccccc2)C1=O	1	·	·	-4
SMILES	GC-A act	ALR inh	HDAC3 inhib	GC-B act
COc1ccc(S(=O)(=O)n2nc(OC(=O)c3ccc(C)cc3)cc2N)cc1	37	·	61*	-1
COc1cc(/C=C(\C#N)C(=O)NCC2CCCO2)ccc1OCC(N)=O (stereo not given)	5	95*	-4	-3
CN(C)Cc1c(C(C)(C)O)[nH]c2ccccc12	-4	·	·	3
c1ccc(N2CCN(c3ccccc3)C2c2cccs2)cc1	-4	99*	3	-9
CC(CCc1ccccc1)NC(=O)/C=C/c1ccc(F)cc1 (stereo not given)	·	0	-5	·
O=C(O)c1ccc(/C=N/Nc2ccc(C(F)(F)F)cn2)cc1	8	·	·	-6
COc1ccc(C(=O)N2CCCC(Nc3ccc(C)c(C)c3)C2)cc1F (stereo not given)	-1	95*	-2	-3
O=C(NNc1ccccc1)/C(=C\c1cccnc1)NC(=O)c1ccccc1	0	98*	5	-3
Oc1cccc(Nc2c3ccccc3nc3ccccc23)c1	-40	99*	-5	-10
COc1ccc(CNC[C@H]2O[C@@H](n3ccc(=O)[nH]c3=O)[C@H](O)[C@@H]2O)cc1	2	·	·	0
Cc1cccc(-c2nnc3n2N=C(c2ccccc2)CS3)c1	6	3	2	4
CCCCN(C(=O)CSCC(=O)Nc1ccc(C)cc1)c1c(N)n(CCCC)c(=O)[nH]c1=O	6	9	2	1
O=c1ccc(-c2n[nH]c(=S)n2-c2ccc(F)c(Cl)c2)n[nH]1	-1	86*	3	4
CC1(C)OC(=O)C(=NNc2ccccc2)C(=O)O1	-2	-4	7	3
COc1ccccc1CNc1ccc(N2CCOCC2)c(C(=O)O)c1	2	99*	-10	1
